High-throughput results as filed in PubChem.
The list is not random: actives were taken first. Their share in the collection is about 6.5%.
MARV entry inh: Marburg virus entry inhibition; Marburg virus pseudotyped entry inhibition, cell reporter; Potency, µM (titrated, usually from 37.8 µM), for inactives: at the top dose activity change, negative = inhibition, hits mostly inhibitors; AID 540276; 300,000 tested, 1.8% active; calls by dose curve; tested in HEK293 cells; also: potency is read from the fitted curve at half-maximal effect
HCMV antiviral: human cytomegalovirus inhibition | HFF cells, HCMV-luciferase reporter, 72 h; hits give low values | activity change, negative = inhibition, % at 57.5 µM | 410,000 tested, 4.5% active | AID 1259415; in the data active = activity change below about -60%; inconclusive = no clear call, values can overlap the other calls; inactive = above about -39%
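Inhibition of viral replication was scored as loss of reporter luminescence in HFFs infected with HCMV-luciferase (MOI 1 PFU/cell) for 72 h; compounds tested at 2 doses, normalized to buffer and Salinomycin controls.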
FMDV inh: blocks foot and mouth disease virus | FMDV antiviral cell-based qHTS | Potency, µM (doses to about 57.9 µM), inactives show at the top dose activity change, negative = inhibition, most hits filed as inhibitors | 410,000 tested, 1.2% active | AID 1159524; calls by dose curve; tested in HEK293T cells; also: read-out not given here; potency is read from the fitted curve at half-maximal effect; nearly all actives have a fitted effect of over 45% in size
LASV entry inh: blocks Lassa virus binding to or entry into cells; Lassa virus pseudotype entry inhibition, cell reporter; Potency, µM (titrated, usually from 37.9 µM), for the others: top-dose activity change, negative = inhibition, usual class: inhibitors; 300,000 tested, 1.2% active; calls by dose curve; tested in HEK293 cells; also: potency is read from the fitted curve at half-maximal effect; nearly all actives have a fitted effect of over 50% in size
Vaccinia mCherry: vaccinia inhibition (mCherry reporter); Vaccinia virus mCherry reporter infection, fluorescence; Potency, µM (titrated, usually from 36.5 µM), without a hit: at the top dose activity change, negative = inhibition, usual class: inhibitors; 310,000 tested, 0.63% active; calls by dose curve; tested in A549 cells; also: potency is read from the fitted curve at half-maximal effect; nearly all actives have a fitted effect of over 35% in size
VACV Venus inh: vaccinia inhibition (Venus reporter). Vaccinia virus Venus reporter expression, fluorescence. Potency, µM (top dose mostly 36.5 µM), inactives show at the top dose activity change, negative = inhibition, hits mostly inhibitors. 330,000 tested, 0.46% active. AID 720580; calls by dose curve; tested in A549 cells; also: potency is read from the fitted curve at half-maximal effect; nearly all actives have a fitted effect of over 30% in size
Active calls of the source: *; i = inactive; ? = inconclusive; . = no result given; ! = a repeat was not active; [ ] = another dose, or the depositor's remark. % is scaled to controls: 0 for no effect and ±100 for the full control effect.

SMILES	MARV entry inh	HCMV antiviral	FMDV inh	LASV entry inh	Vaccinia mCherry	VACV Venus inh
O=C(Nc1ccc(NC(=O)c2cccs2)cc1)c1ccc(Cl)cc1	.	2	-2%	-2%[46.1 µM]	-3%	-4%
CCn1cc(C(=O)O)c(=O)c2cc(F)c(N/N=C/c3ccccc3[N+](=O)[O-])cc21	12%	-71*	20µM*	?	-22%	-15%
CC(C)=C1C2CCC1C(C(=O)Nc1sc(C)c(-c3ccc(C(C)C)cc3)c1C(N)=O)C2C(=O)O (stereo unspecified)	21µM*	-22	-13%	?	-23%	?
COC(=O)CSc1cnc2ccccc2n1	21%	94	-20%	12%	0%	9%
Cc1cccc(C)c1NC(=O)C(CCc1ccccc1)N(C(=O)c1ccc(F)cc1)c1ccccc1F (stereo unspecified)	.	-70*	.	.	.	.
Nc1cnn(C2OC(CO)C(O)C2O)c(=O)n1 (stereo unspecified)	?	-64*	-20%	?	?	0%
Cc1cc2ccccc2c[n+]1CC(=O)c1ccc(F)cc1	.	.	.	.	-12%	0%
COc1ccc(CCN(C)CC(O)c2ccccc2)cc1OC (stereo unspecified)	3%[46.1 µM]	-74*	-6%	20%	-2%	-6%
CCCCOc1ccc(C(=O)C(CN2CCOCC2)c2ccccc2)cc1 (stereo unspecified)	?	-107*	18µM*	?	16µM*	?
CCCC(=O)Nc1nnc(S(=O)(=O)N(C)Cc2ccc(Cl)cc2)s1	.	0	11%	7%[46.1 µM]	-3%	-8%
CN(C)/C=C/C(=O)c1ccc([N+](=O)[O-])c(CS(=O)(=O)c2ccccc2)c1	-2%[46.1 µM]	-98*	-8%	9%[46.1 µM]	i	-11%
Cc1cc(Cl)ccc1NC(=S)NCc1ccco1	?	-61*	0%	9%	i	-14%
COCC=CC1=CC2=CC(=O)C(C)(OC(=O)c3cnc4ccccc4n3)C(=O)C2=CN1CCc1c[nH]c2ccccc12 (stereo unspecified)	22%[14.2 µM]	.	.	.	.	.
Cc1nc(-c2cccc(NC(=O)COc3ccc(Cl)cc3)c2)cs1	13µM*	-64*	?	?	-7%	-21%
CCc1ccc(S(=O)(=O)c2nnn3c2nc(Nc2ccc(F)cc2)c2cc(Cl)ccc23)cc1	12%[46.1 µM]	-6	-11%	.	?	?
O=C(CBr)c1ccc(Oc2ccc(C(=O)C[n+]3cccc(Br)c3)cc2)cc1	.	.	.	.	50%	8%
Cc1oc(-c2cccc(Cl)c2)nc1CN1CCC(C(=O)NC(C)c2ccccc2)CC1 (stereo unspecified)	8%[46.1 µM]	-12	35µM*	21%[46.1 µM]	?	?
CCN(Cc1cccc(S(=O)(=O)O)c1)c1ccc(C(=C2C=CC(=[N+](CC)Cc3cccc(S(=O)(=O)O)c3)C=C2)c2ccc(O)cc2S(=O)(=O)O)cc1	.	.	.	.	10µM*	-20%
Cc1ncc(Cc2ccccc2)c(C2CCN(S(=O)(=O)C[C@]34CC[C@H](CC3=O)C4(C)C)CC2)n1	.	.	46%	.	-19%	-19%
Cc1cccc(NC(=S)NCCSc2ccc(Cl)cc2)c1	?	-7	5%	23%	-12%	-9%
CCOC(=O)c1c(NC(=O)CSc2nnnn2C)sc(C)c1-c1ccc(C)cc1	23µM*	?	?	?	.	.
CCSCCc1nnc(NC(=O)Nc2cccc(C(F)(F)F)c2)s1	.	-83*	?	.	.	.
O=S(=O)(c1ccc(Cl)cc1)N1CCN(c2ccccn2)CC1	7%	22	0%	-9%	i	-15%
COc1ccc(CNc2ncc(-c3ccc(F)cc3)n2C)c2ccccc12	?	-84*	-20%	-26%[46.1 µM]	?	-10%
COC(=O)c1ccc(C2C(C#N)=C(C)NC3=C2C(=O)CC(C)(C)C3)cc1 (stereo unspecified)	-8%	26	-9%	-6%	-9%	-5%
SMILES	MARV entry inh	HCMV antiviral	FMDV inh	LASV entry inh	Vaccinia mCherry	VACV Venus inh
COc1ccccc1N(CC(=O)Nc1c(C)cccc1C)S(C)(=O)=O	-1%	-8	.	4%	-1%	-10%
O=c1cc(-c2ccc(O)cc2)oc2c1ccc1ccccc12	.	-13	-19%	.	.	.
O=C(O)C1CC=CCC1C(=O)Nc1ccc(S(=O)(=O)N2CCCc3ccccc32)cc1 (stereo unspecified)	2.1µM*	-76*	-10%	3.3µM*	.	.
N#C/C(=C\c1ccc([N+](=O)[O-])o1)C(=O)Nc1ccc(F)cc1	?	-78*	?	-10%	46%	57%
COc1cccc(C(=O)NCCc2csc3nc(-c4ccccc4F)nn23)c1OC	.	7	0%	-13%[46.1 µM]	-4%	-6%
CC(Nc1ccc2c(c1)OCCO2)C(=O)N1c2ccccc2CC1C (stereo unspecified)	-2%[46.1 µM]	-39	-27%	8.9µM*	-20%	-14%
Cc1cc(C)c(C)c(C(=O)CSc2nnc(-c3ccc4[nH]c(C)c(C)c4c3)o2)c1C	?	?	?	?	.	-6%
O=C(NN=C1C[C@@H](O)[C@H](O)[C@H]2[C@@H]3C(=O)N(C[C@@H]4CCCO4)C(=O)[C@@H]3CC[C@@H]12)OCc1ccccc1	-5%[14.2 µM]	.	.	?	.	.
COc1ccc(C(=O)C(=O)N2CCN(c3ccccc3F)CC2)cc1	.	-68*	-4%	.	-15%	-4%
O=C(NCc1ccc(Cl)cc1)C1(c2cccs2)CCOCC1	.	-9	-20%	-3%[46.1 µM]	-9%	3%
O=C(NCc1ccc2c(c1)OCO2)c1nc(S(=O)(=O)Cc2ccccc2F)ncc1Cl	.	-80*	22µM*	.	.	.
CCc1ccc2[nH]c(=O)c(CN(CCCN3CCOCC3)C(=O)Nc3ccc(Cl)cc3)cc2c1	?	11	-20%	?	?	-28%
CCCn1nc(-c2ccccc2)c2nc3ccccc3nc21	13%	-6	1%	-13%	.	-23%
COCCN(Cc1ccccc1)C(=S)Nc1ccc(OC(F)F)cc1	?	?	23%	16µM*	-9%	8%
Cc1nc(-c2ccc(C)c(N3CCN(C(=O)Nc4ccc(Br)cc4)CC3)c2)no1	.	-29	-18%	-20%[46.1 µM]	i	?
CCOC(=O)c1ccccc1NC(=O)CN1CCC(n2nnc3cc(C(F)(F)F)ccc32)CC1	-2%[46.1 µM]	-13	?	2%	i	9%
COc1ccc(N2CCN(c3ncnc4onc(-c5ccc(F)cc5)c34)CC2)cc1	.	7	?	-20%[46.1 µM]	-13%	-12%
COC(=O)C1=C(C(=O)OC)[C@@H]2N(Cc3ccccc3)c3ccccc3[C@@]23CCC(=O)N(CC2CCCCC2)C3=N1	11%[14.2 µM]	.	.	.	.	.
COc1ccc(OCCNC(=O)c2cccc(Oc3ccc(C(F)(F)F)cc3[N+](=O)[O-])c2)cc1	?	-66*	?	-30%	-12%	-26%
CS(=O)(=O)c1nc(-c2ccccc2)cc(C(F)(F)F)n1	6.3µM*	-98*	7.9µM*	?	14µM*	?
COC(=O)C1=C(C)NC(C)=C(C(=O)OCCCN2CCC(c3ccccc3)(c3ccccc3)CC2)C1c1cccc([N+](=O)[O-])c1 (stereo unspecified)	.	.	21%[39.8 µM]	.	-10%	-5%
O=C(CN1CCCc2ccccc21)N/N=C/c1c(O)ccc2ccccc12	?	-98*	?	?	11µM*	?
Cc1cc(C)nc(NCCCc2ccccc2)n1	-6%	-15	.	-2%	-19%	-10%
O=C(c1cc(C(F)(F)F)cc(C(F)(F)F)c1)N1CCC2(CC1)CN(c1ncccn1)C2	.	.	-7%	.	.	.
